97 molecules from PubChem BioAssay AID738 (SRMLSC, 2007) can be followed below.

Among all 98,000 compounds or so, about 4,900 (5%) were called active. The sample holds actives, similar compounds and a random draw of the others, so the mix is not that of the screen. Rule as the data show it: active = inhibition above about 30%; inactive = the rest.

The nature of this assay: growth inhibition of yeast control strain, primary screen, counter-screen for post-Golgi transport modulator project (AID 738). Particulars: efflux-deficient yeast background strain, growth absorbance A615, 16 h; at 10 µM; hits give high values.
One may read the inhibition as the drop in the measured response relative to a control, in per cent. Consider `Clc1ccc(Nc2nc(-c3cccs3)cs2)nc1`, for which the inhibition was 45.4% (active).

Regarding `CC(=O)c1ccc(Cc2ncc(C(F)(F)F)cc2Cl)s1`, the inhibition was 5.66% (inactive).

For the molecule `CCOC(=O)c1ccc(N2C(=O)CC(N3CC(C)OC(C)C3)C2=O)cc1` (configuration not stated), the inhibition is 7.03% (inactive).

Consider `Cc1ccc(S(=O)(=O)N(C)CC(=O)N2CCc3ccccc32)cc1`, for which the inhibition was 2.58% (inactive).

In the case of `Cc1ccc(S(=O)(=O)N(CC(=O)N/N=C/c2ccc(F)cc2)c2cccc3cccnc23)cc1`, the inhibition is 6.82% (inactive).

For the molecule `Cc1cccc(-n2ncc(C#N)c2-n2cccc2)c1`, the inhibition was 20.2% (inactive).

Take `O=C(CCc1ccc(S(=O)(=O)NC2CCCCC2)cc1)NCc1ccccc1`: the inhibition was 1.21% (inactive).

Consider `CCc1ccccc1N(CC(=O)N1CCN(c2ccccc2F)CC1)S(C)(=O)=O`, for which the inhibition was 3.45% (inactive).

For the molecule `CCC(=O)c1ccc(OCC(O)CN2CCN(c3cccc(C(F)(F)F)c3)CC2)cc1` (configuration not stated), the inhibition is 38.7% (active).

Take `Cc1ccc(-c2nn(C(C)(C)C)c3ncnc(N)c23)cc1`: the inhibition is 52.1% (active).

Consider `c1ccc(-n2nnnc2NC2CCCCCC2)cc1`, for which the inhibition was 2.73% (inactive).

As to `O=C(CSc1nc2ncccc2[nH]1)Nc1ccc2c(c1)OCCO2`, the inhibition was 0.61% (inactive).

`Cc1cc(C)c2c3c(sc2n1)C(c1ccccc1)C(C#N)=C(N)O3` (configuration not stated): the inhibition is 72.8% (active).

Take `CCOC(=O)c1c(-c2ccc(C)cc2C)csc1NC(=O)CSc1nnnn1C`: the inhibition is 66.1% (active).

As for `O=C(Cn1nnc(-c2ccccc2)n1)NCc1ccc2c(c1)OCO2`, the inhibition is 2.85% (inactive).

Turning to `CC(C)CCn1c(CN(C)Cc2ccccc2)nc2c1c(=O)n(C)c(=O)n2C`, the inhibition is 9.18% (inactive).

On to `Cc1ccc(S(=O)(=O)N(CC(=O)N2CCc3ccccc3C2)c2cccc(Cl)c2)cc1`, for which the inhibition was 53.7% (active).

In the case of `COC(=O)c1cc(OC)ccc1-c1ccc(OC)cc1`, the inhibition was 18.8% (inactive).

With `Cc1ccc(-n2c(C)cc(/C=N/Nc3ccc([N+](=O)[O-])cn3)c2C)c(C)c1`, the inhibition was 3.3% (inactive).

Take `CS(=O)(=O)c1sc2nc(-c3ccccc3)cc(-c3ccccc3)c2c1N`: the inhibition was 10.9% (inactive).

As to `COCCNC(=O)c1onc(CSc2cccc(C)c2)c1C(=O)O`, the inhibition was -8.59% (inactive).

`O=C(c1ccc(F)cc1)c1c[nH]c(C(=O)NCc2cccnc2)c1`: the inhibition is 1.34% (inactive).

With `CC(=O)Nc1ccc(N2C(=O)C3C4CC(=O)C(c5ccccc54)C3C2=O)cc1` (configuration not stated), the inhibition was -8.39% (inactive).

For `CC1(C)CCCC2=C1CC1C(=O)N(c3ccccc3)C(=O)C1C2` (configuration not stated), the inhibition was 18.5% (inactive).

For the molecule `O=C(Nc1ccc2c(c1)OCCO2)c1ccc(Cl)c(S(=O)(=O)N2CCCCC2)c1`, the inhibition is 7.53% (inactive).

For the molecule `Cc1noc(C)c1C(=O)N(CC(=O)NC1CCCC1)Cc1ccccc1F`, the inhibition is 2.95% (inactive).

Regarding `COC(=O)/C=C/C(=O)NCc1ccco1`, the inhibition is 4.81% (inactive).

Take `Cc1ccc(NC(=O)N2CCC(O)(c3cccnc3)CC2)cc1`: the inhibition was -0.9% (inactive).

In the case of `COc1ccc(-c2cc(C(F)(F)F)nc(NCc3cccnc3)n2)cc1`, the inhibition was 26.7% (inactive).

For `CCOc1cc(C2C(C(=O)OC)=CN(C3CCCC3)C=C2C(=O)OC)cc(Br)c1O`, the inhibition was 38.7% (active).

On to `CCC(=O)NNc1cc(=O)c2c(=O)n(C)c(=O)n(C)c2[nH]1`, for which the inhibition was 0% (inactive).

Turning to `Cn1nc([N+](=O)[O-])nc1Sc1ccc(C(C)(C)C)cc1`, the inhibition is 11.6% (inactive).

On to `CCN(c1ccccc1)S(=O)(=O)c1ccc(NC(=O)C(C)(C)C)cc1`, for which the inhibition was 28.9% (inactive).

For the molecule `COc1cc2c(cc1OC)C(C(=O)NCc1ccco1)C1c3ccccc3CCN1C2=O` (configuration not stated), the inhibition is 4.7% (inactive).

For `Cc1ccccc1OC(=O)Cn1c(C(F)(F)F)nc2ccccc21`, the inhibition was 12.9% (inactive).

Turning to `CCn1cc(C(=O)N2CCN(Cc3ccc4c(c3)OCO4)CC2)c2cc(OC)c(OC)cc2c1=O`, the inhibition was -2.75% (inactive).

Turning to `CC(Cc1cccs1)NC(=O)NC1CCCCC1` (configuration not stated), the inhibition was 4.21% (inactive).

`O=[N+]([O-])c1cccc(-c2nnc3c4ccccc4c4ccccc4n23)c1`: the inhibition was 6.93% (inactive).

Consider `CCOc1c(Cl)cc(/C=N/O)cc1OC`, for which the inhibition is -0.28% (inactive).

For the molecule `CC(=O)Nc1ccccc1C(=O)C(=O)Nc1ccc(F)cc1`, the inhibition was 4.22% (inactive).

With `O=S(=O)(O)c1nc2ccccc2n1Cc1ccc(Cl)cc1`, the inhibition is 2.95% (inactive).

Regarding `CN(C)/C=C(\C#N)C(=O)c1cccnc1Oc1cccc(F)c1`, the inhibition was 10.6% (inactive).

For `O=C(NCCCn1ccnc1)Nc1ccc(Cl)cc1Cl`, the inhibition is 0.62% (inactive).

Regarding `CC(=O)c1sc(NC(=O)c2cccc3ccccc23)nc1C`, the inhibition is -0.59% (inactive).

With `N#C/C(=C(/O)COc1cccc2ccccc12)c1nc2ccccc2[nH]1`, the inhibition was -2.22% (inactive).

On to `O=C(Cc1ccc(-n2c(=O)[nH]c3ccccc3c2=O)cc1)N1CCN(c2cccc(Cl)c2)CC1`, for which the inhibition is 37.3% (active).

For the molecule `O=C(NNC(=O)c1cccnc1)Nc1ccccc1`, the inhibition was 8.65% (inactive).

As for `O=C1c2cccc3cccc(c23)N1CN1CCN(c2ccccn2)CC1`, the inhibition is 32.2% (active).

Take `Cc1nc(SCC(=O)N2CCc3ccccc3C2)c2c(C)c(C)sc2n1`: the inhibition is 49.5% (active).

For the molecule `COc1ccc(C(C#N)Nc2ccc(C)cc2)cc1` (configuration not stated), the inhibition is 1.82% (inactive).

With `CCCOc1ccccc1C1CC(=O)Nc2cc3c(cc21)OCO3` (configuration not stated), the inhibition was 34.1% (active).

`CC1Cc2nc(SCC(=O)Nc3ccccc3F)n(C)c(=O)c2S1` (configuration not stated): the inhibition is 25.6% (inactive).

In the case of `CCC(C)n1c(-c2cc(OC)c(OC)c(OC)c2)nc2nc3ccccc3nc21` (configuration not stated), the inhibition is 38.7% (active).

As to `O=C(Nc1cccc2ncccc12)c1ccc(-c2ccc(Cl)cc2Cl)o1`, the inhibition was 37.2% (active).

Turning to `CCNC(=S)Nc1cccc(Cl)c1C`, the inhibition was 3.81% (inactive).

Regarding `Cc1cc(OC(=O)c2ccc(Cl)cc2)cc(=O)n1C`, the inhibition was -4.12% (inactive).

With `CCOC(=O)c1sc2nc(SC)nc(-c3ccccc3)c2c1N`, the inhibition was -7.15% (inactive).

In the case of `COc1ccc2[nH]c3ccc(OC)cc3c2c1`, the inhibition is 8.06% (inactive).

On to `C=CCNc1cnn(-c2ccc(C)cc2)c(=O)c1Cl`, for which the inhibition was 8.21% (inactive).

On to `Cc1nc2ccccc2c2oc(C(=O)NCCCN3CCC(C)CC3)cc12`, for which the inhibition was 38.5% (active).

Turning to `CCOc1cc(NC(=O)c2ccco2)c(OCC)cc1NC(=O)COc1ccccc1`, the inhibition is 6.65% (inactive).

As for `Cc1nc(NC2=NC(C(=O)Nc3ccc(Cl)cc3)CC(=O)N2)nc2ccccc12` (configuration not stated), the inhibition is -4.48% (inactive).

On to `CSc1nc(N)c(C#N)c(-c2ccccc2Cl)c1C#N`, for which the inhibition was 68.3% (active).

In the case of `Cc1cc(C)n(-c2nc(SCC(=O)N3CCCC3)c3c4c(sc3n2)CCCC4)n1`, the inhibition was 24.5% (inactive).

In the case of `O=C(Nc1ccccc1)c1ccccc1NC(=O)C(F)(F)F`, the inhibition is 10.5% (inactive).

On to `CCOC(=O)Nc1ccc(NC(=O)OCC)cc1`, for which the inhibition is 3.65% (inactive).

Take `CC1CCCC(C)N1CCCNC(=O)c1cc2c(=O)n(C)c3ccccc3c2n1C` (configuration not stated): the inhibition was 1.45% (inactive).

For `C=C(C)Cn1c(N2CCCC2)nc2c1c(=O)[nH]c(=O)n2C`, the inhibition was 6.94% (inactive).

With `CC(=O)NS(=O)(=O)c1ccc(NC(=S)NC(=O)C(C)(C)C)cc1`, the inhibition is -5.72% (inactive).

In the case of `Clc1ccccc1-c1cc(COc2ccc3ccccc3c2)no1`, the inhibition was 1.75% (inactive).

As to `Cc1cc(-c2ccc(/C=N/n3cnnc3)o2)c([N+](=O)[O-])cc1C`, the inhibition was 39.1% (active).

Take `Cc1ccc(-c2nnc(C)c(N3CC(C)OC(C)C3)n2)cc1` (configuration not stated): the inhibition was 20.1% (inactive).

For the molecule `COc1ccc(C2CC(=O)Nc3sc(=N)c4c(N)c(C#N)c(N)nc4c32)cc1OC` (configuration not stated), the inhibition was 24.2% (inactive).

Regarding `Cn1nc(C(F)(F)F)c(C(=O)Nc2cccc(C(F)(F)F)c2)c1SCc1ccc(Cl)cc1`, the inhibition was 9.33% (inactive).

For `CCOc1ccc(S(=O)(=O)Nc2nc3cc(OC)ccc3s2)cc1`, the inhibition was 2.89% (inactive).

For `O=C(Nc1ccccc1N1CCCCC1)c1ccc2nccnc2c1`, the inhibition is 16.6% (inactive).

As to `COc1cccc(NC(=O)C2c3cc(OC)c(OC)cc3C(=O)N(C)C2c2cccnc2)c1` (configuration not stated), the inhibition was -0.14% (inactive).

As for `CCOC(=O)c1ccc(NC(=O)CSc2ncccn2)cc1`, the inhibition is 31.1% (active).

As to `COc1ccc(Cl)cc1C(=O)Nc1ccc(N(C)C(C)=O)cc1`, the inhibition was 32.4% (active).

For the molecule `Cc1nnc(NC(=O)Cn2c(=O)sc3ccccc32)s1`, the inhibition is -3.03% (inactive).

On to `CC(C)C(c1nnnn1C1CCCC1)N1CCN(c2ccccc2F)CC1` (configuration not stated), for which the inhibition was 42.7% (active).

Consider `N#C/C(=C1/CCCN1)c1ccccn1`, for which the inhibition was 3.25% (inactive).

In the case of `Cc1ccccc1CS(=O)(=O)CC1(O)CCN(C(=O)c2cccc(C(F)(F)F)c2)CC1`, the inhibition was 4.49% (inactive).

In the case of `c1ccc(-c2cn3cccnc3n2)cc1`, the inhibition is 10% (inactive).

For `CSc1ccccc1C(=O)Nc1cccc(C(C)=O)c1`, the inhibition was -2.07% (inactive).

For the molecule `CCOc1cc2[nH]c(=S)n(CCCN3CCCC3=O)c(=O)c2cc1OCC`, the inhibition was 35.1% (active).

For `CCOC(=O)C1Sc2[nH]c(=O)sc2C(c2ccc(Cl)cc2)C1C(=O)OCC` (configuration not stated), the inhibition is 12% (inactive).

For the molecule `COCCn1c(-c2ccc(OC)c(OC)c2)nc2ccccc21`, the inhibition was -0.3% (inactive).

In the case of `CCOC(=O)N1CCN(C(=O)c2ccc(S(=O)(=O)c3ccc(C)cc3)c(NC(C)=O)c2)CC1`, the inhibition is 7.81% (inactive).

Consider `Cc1ccccc1N/N=C/c1ccc(N2CCOCC2)cc1`, for which the inhibition was 20% (inactive).

Turning to `Cc1cccc(C(=O)Nc2ccc(C(=O)/C=C/c3cccs3)cc2)c1`, the inhibition is 3.4% (inactive).

Consider `CC(C)OCCCNC(=O)C1CC(=O)N(C2CCCCCCC2)C1` (configuration not stated), for which the inhibition was 0.87% (inactive).

As for `CC(Oc1ccc(-c2ccccc2)c(F)c1)c1ccn(S(=O)(=O)c2cccc3ccccc23)n1` (configuration not stated), the inhibition is 7.08% (inactive).

On to `O=C(CN1CCN(S(=O)(=O)c2ccc(Cl)s2)CC1)NCc1ccc(Cl)cc1`, for which the inhibition is 15.8% (inactive).

On to `Clc1ccc2c(c1)C1=C(C(c3ccncc3)O2)C(c2ccc(Br)cc2)n2ncnc2N1` (configuration not stated), for which the inhibition is 44.5% (active).

In the case of `CC(CNC(=O)c1ccc(Br)o1)NC(=O)c1ccc(Br)o1` (configuration not stated), the inhibition is 18.5% (inactive).

As for `CCOc1ccc(Nc2nc(Cc3nnc(SCC(=O)NC4CCCC4)n3C)cs2)cc1`, the inhibition is 5.32% (inactive).
